# Source: PMC4336329 (PLoS ONE, 2015)
# About 2,200 (0.71%) of roughly 310,000 compounds showed an effect of 50% or more. Effects have a minus sign here. For the sample, strong results were picked, then their nearest neighbours and some compounds at random.
# Biological target: human ether-à-go-go-related gene (hERG) potassium channel (human, UniProt Q12809)
# Assay: primary screen, population patch clamp on CHO cells stably expressing hERG; higher = less effect of the substance
# Sequence of human ether-à-go-go-related gene (hERG) potassium channel (Q12809 whole entry, looked up): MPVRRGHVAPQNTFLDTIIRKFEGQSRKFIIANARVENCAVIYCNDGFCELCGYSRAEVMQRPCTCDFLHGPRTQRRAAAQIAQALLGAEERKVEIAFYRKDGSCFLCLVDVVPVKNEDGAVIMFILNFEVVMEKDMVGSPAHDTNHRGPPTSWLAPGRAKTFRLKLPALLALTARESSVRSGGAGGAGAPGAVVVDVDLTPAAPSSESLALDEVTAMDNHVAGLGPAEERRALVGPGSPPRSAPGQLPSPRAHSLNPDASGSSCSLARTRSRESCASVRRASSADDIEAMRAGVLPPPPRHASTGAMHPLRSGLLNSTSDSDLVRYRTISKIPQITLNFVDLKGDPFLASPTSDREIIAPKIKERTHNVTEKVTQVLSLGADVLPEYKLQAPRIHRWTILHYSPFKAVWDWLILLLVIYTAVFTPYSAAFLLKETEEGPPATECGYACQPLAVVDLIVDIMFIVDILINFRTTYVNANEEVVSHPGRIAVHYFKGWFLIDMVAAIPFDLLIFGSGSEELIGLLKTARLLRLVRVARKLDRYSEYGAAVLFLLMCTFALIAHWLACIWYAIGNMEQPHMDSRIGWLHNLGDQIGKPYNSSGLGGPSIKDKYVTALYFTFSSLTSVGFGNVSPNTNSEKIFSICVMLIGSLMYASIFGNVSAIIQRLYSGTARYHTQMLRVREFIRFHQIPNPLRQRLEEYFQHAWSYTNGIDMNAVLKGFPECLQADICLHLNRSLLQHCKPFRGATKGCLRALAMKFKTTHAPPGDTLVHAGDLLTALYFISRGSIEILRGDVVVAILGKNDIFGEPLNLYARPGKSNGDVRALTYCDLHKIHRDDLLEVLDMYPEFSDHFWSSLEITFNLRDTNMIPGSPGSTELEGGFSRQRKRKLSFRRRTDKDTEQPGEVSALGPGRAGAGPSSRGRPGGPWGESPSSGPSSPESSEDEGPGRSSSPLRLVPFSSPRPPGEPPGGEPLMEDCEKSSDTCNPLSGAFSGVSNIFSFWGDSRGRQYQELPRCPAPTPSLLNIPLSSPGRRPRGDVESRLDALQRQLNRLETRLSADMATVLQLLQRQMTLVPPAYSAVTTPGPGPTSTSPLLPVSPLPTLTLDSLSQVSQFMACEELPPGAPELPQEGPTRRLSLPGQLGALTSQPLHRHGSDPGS
row,SMILES,"hERG current change (%, negative = inhibition) at 1uM [%]"
1,Cc1cc(N2CCN(c3ccc(F)cc3)CC2)n2ncnc2n1,-14.8
2,COc1ccc(COCC(O)CN2CCC(CN3C(=O)c4cccc5cccc(c45)C3=O)CC2)cc1OC.Cl (centres unmarked),-20.2
3,CN(CC1CCCCO1)C(=O)c1cc(COc2ccc(F)cc2Cl)on1 (centres unmarked),-74.4
4,Cc1cc(=O)[nH]c(/N=C(\N)Nc2ccc(SC(F)F)cc2)n1,1.96
5,NC(=O)c1nsc(C(=O)N(c2ccccc2F)C(C(=O)NCc2ccccc2)c2ccc(O)cc2)c1N (centres unmarked),8.51
6,O=C1N(C2CCCC2)C[C@@H]2C[C@@H](c3cccn3-c3ccccn3)N3CCC[C@@]123,-28.9
7,CS(=O)(=O)NCc1nnc(SCc2c(F)cccc2Cl)o1,-1.52
8,Cl.O=C(COc1ccc(Br)cc1CNC1CCCC1)Nc1ccccc1,-28.2
9,COc1ccc(NC(=O)C/C(C)=N/NC(=O)C(=O)NC2CCCCC2)c(OC)c1,-3.65
10,CCCn1nc2ccccc2c1P(=O)(N1CCOCC1)N1CCOCC1,-0.888
11,COc1cc(C2NC(=O)C(C#N)=C(S)N2c2ccc(C)cc2)ccc1OC(C)C (centres unmarked),9.81
12,CCN1CCN(CCc2nc3cc(NC(=O)COc4ccccc4)ccc3n2C)CC1,0.262
13,CCOC(=O)Cc1nc2ccccc2o1,9.03
14,CCN(CC(=O)Nc1c(F)cccc1F)C(=O)/C=C/c1ccc2c(c1)OCO2,3.1
15,COc1ccccc1NC(=O)CN1CCN(CC(=O)Nc2ccc(F)cc2)CC1,-87.4
16,CCOc1ccc(NC(=O)CN2CCN(CC(=O)Nc3ccc(F)c(F)c3)CC2)cc1,-87.9
17,CCCn1c(=N)c(C#N)cc2c(=O)n3cccc(C)c3nc21,-20.2
18,O=C(COc1ccccc1)NC1CCN(Cc2ccccc2)CC1,-8.39
19,Cc1ccc2oc(=O)cc(CN3CCN(C/C=C/c4ccccc4)CC3)c2c1,-53.7
20,CCOC(=O)O[C@]1(C(=O)COC(=O)CC)CC[C@H]2[C@@H]3CCC4=CC(=O)C=C[C@]4(C)[C@H]3[C@@H](O)C[C@@]21C,8.4
21,O=C(c1ccc(OC2CCN(C/C=C/c3ccc(F)cc3)CC2)cc1)N1CCCCC1,-19.2
22,CCCCCC(=O)Nc1cc(N(C)C)nc2ccccc12,-77.9
23,COc1cc(OC)cc(C(=O)OCC(=O)N(C)c2ccccc2)c1,9.32

row,SMILES,"hERG current change (%, negative = inhibition) at 1uM [%]"
1,COc1ccc([N+](=O)[O-])cc1N(CC(O)CN1CCCCC1)S(=O)(=O)c1ccccc1 (centres unmarked),2.16
2,CCCCCCCCCCOC(=O)Cn1c(COc2cccc(OC)c2)[n+](C)c2ccccc21.[Cl-],-37.3
3,CCOc1ccc(CN(C)C(C)C(=O)NCc2ccccc2)cc1 (centres unmarked),-21.7
4,CCOC(=O)C1(CCc2ccccc2)CCN(Cc2ccc3c(c2)OCCO3)CC1,-91.4
5,O=C(CN(C1CCCCC1)S(=O)(=O)c1ccc(Cl)cc1)NCc1cccnc1,-60.6
6,O=C(O)c1cccc(-n2cc(-c3cccc(C(F)(F)F)c3)cn2)c1,4.88
7,CCCCN(CCCC)CCNC(=O)CN1C(=O)CSc2ccc(S(=O)(=O)N3CCCCC3)cc21,-51.7
8,CCOc1ccc(CN(C)CC(=O)NCc2ccccc2)cc1,-82.3
9,CC(=O)OC1C(N2CCCCC2)c2c(ccc(/C=C/C(=O)N3CCCCC3)c2O)OC1(C)C (centres unmarked),8.42
10,CC(C)n1c(N2CCN(CC(=O)NCc3cccs3)CC2)nc2ccccc21,-30.9
11,Cc1ccc(C)c(NC(=S)NCCSc2ccc(Cl)cc2)c1,11.9
12,COc1cccc(CN2CCC(C(=O)N3CCN(c4ccccc4F)CC3)CC2)c1,-20.8
13,CCN(CC(=O)Nc1ccc(NC(C)=O)cc1)C(=O)COc1ccc(C(=O)c2ccccc2)cc1,10.3
14,Cc1ccc(CN2C(=O)CSC2c2ccc(F)cc2)cc1 (centres unmarked),12.2
15,Cc1cccc(N2CCN(C(=O)Cn3nc(Cc4ccncc4)c4ccccc4c3=O)CC2)c1C,3.71
16,CC(=O)N1CCN(CC(=O)Nc2ccccc2Sc2ccc(Cl)cc2)CC1,-58.3
17,O=C(Cn1nc(-c2ccccc2)c2ccccc2c1=O)Nc1ccc2c(c1)nc1n2CCOC1,13.3
18,CN=C1S/C(=C\c2ccc(O)c(OC)c2)C(=O)N1C,14
19,COc1cc(C(=O)Nc2ccc3nc4n(c(=O)c3c2)CCCCC4)cc(OC)c1OC,-1.94
20,CCCCCn1c(=NC(C)=O)c(C#N)cc2c(=O)n3ccccc3nc21,0.0455
21,Cn1c(N)c(C(=O)COc2ccc(Cl)cc2Cl)c(=O)n(C)c1=O,12.3
22,CC1CCC(C(C)C)C(OC(=O)Cn2c(-c3ccccc3)[n+](C)c3ccccc32)C1.[Cl-] (centres unmarked),-42.1
23,Cc1ccc(CCC(=O)Nc2ccccc2F)s1,4.84

row,SMILES,"hERG current change (%, negative = inhibition) at 1uM [%]"
1,O=C(c1cc(-c2ccncc2)nc2ccccc12)N1CCN(c2ccccn2)CC1,-64
2,Cc1cccc(N2CCN(C(=O)c3cc(S(=O)(=O)N(C)C)ccc3N3CCCC3)CC2)c1C,5.76
3,Cc1ccc(Cn2c(SCCN3CCOCC3)nc3c2c(=O)n(C)c(=O)n3C)cc1,-6.9
4,CSCC(C)N1CCC(CO)(CCc2ccccc2)CC1 (centres unmarked),13.9
5,O=C(CN1CCCC1)Nc1ccc(OCc2ccccc2)cc1,8
6,O=C(C1CCCN(CCCc2ccccc2)C1)N1CCCCC1 (centres unmarked),-5.07
7,CC(C)c1ccccc1NC(=O)COC(=O)CNC(=O)c1ccc(Br)cc1,11
8,CN(C)C1=NC[C@H](Cc2ccccc2)N1CCC1CCCC1,-19.7
9,CC(N=C1NS(=O)(=O)c2ccccc21)C(=O)OCC(=O)N(C)C1CCS(=O)(=O)C1 (centres unmarked),-1.85
10,O=C(Nc1cccc(Oc2ccc3c(c2)C(=O)NC3=O)c1)c1cccs1,-2.79
11,COc1cccc(C(=O)CN(C(=O)c2ccc(Cl)cc2Cl)N2C(=O)c3ccccc3C2=O)c1,8.71
12,CCCCc1ccc(NC(=S)N2CCCC(C)C2)cc1 (centres unmarked),10.2
13,CC1(C)CC(NC(=O)COc2ccc3ccc(=O)oc3c2)CC(C)(C)N1,13.6
14,Cc1c(C(=O)N2CCC(Cc3ccccc3)CC2)sc2ncnc(N3CCC(C)CC3)c12,9.72
15,O=C1CC2(CCN(C(=O)c3ccc([N+](=O)[O-])cc3)CC2)Oc2ccccc21,-87.5
16,COC(=O)C(C)NC(=S)N1CC2C[C@@H](C1)Cn1c2cccc1=O (some centres unmarked),15.6
17,COc1ccc2c(c1OC)CN(C)CCc1cc3c(cc1C(=O)C2)OCO3,-84
18,CC1=CC(=O)C=C(C)C1=NOc1ccc([N+](=O)[O-])cc1,-11.7
19,CCOc1ccc(S(=O)(=O)Nc2cccc(OC)c2)cc1,-5.91
20,CCOC(=O)C1CCN(CC(O)COc2ccc(C(C)(C)C)cc2)CC1.Cl (centres unmarked),-53.2
21,CN1CCN(c2ccccc2NC(=O)c2ccc(-c3cccc([N+](=O)[O-])c3)o2)CC1,-0.213
22,CCc1ccccc1NC(=O)c1ccc(Cn2cc([N+](=O)[O-])cn2)cc1,-3.78
23,CCOc1ccc(Cl)cc1Nc1nc(NCCO)nc(N2CCCC2)n1,5.92

row,SMILES,"hERG current change (%, negative = inhibition) at 1uM [%]"
1,Cc1cc2nc(C3CCN(CC4COc5ccccc5O4)CC3)[nH]c2cc1C (centres unmarked),-65.6
2,O=C(N/C(=C/c1ccccc1)C(=O)N1CCCCC1)c1ccc(Br)o1,-0.572
3,c1csc(CN2CCN(Cc3cccs3)C2c2cccs2)c1,4.62
4,Nc1ccc(OCCc2ccccc2)cc1,11.5
5,O=C(c1ccc(Cl)s1)N1CCCC1,6.35
6,O=C(O)Cn1nc2c3c(cccc3c1=O)-c1ccccc1-2,8.49
7,COc1ccc2c(CN3CC=C(c4ccccc4)CC3)cc(=O)oc2c1,13.1
8,COc1ccc(C(=O)C2CCCN(Cc3ccc4nonc4c3)C2)cc1F (centres unmarked),3.27
9,COc1ccccc1C(=O)Nc1ccnn1C1CCN(Cc2ccn[nH]2)CC1,1.62
10,Cc1ccc(Cn2c(N3CCCCCC3)nc3c2c(=O)[nH]c(=O)n3C)cc1,2.45
11,Cc1cc(C(=O)NC2CC(C)(C)Cc3c2cnn3-c2cccc(F)c2)nn1C (centres unmarked),9.79
12,Cc1cc(C)cc(N(C(=O)c2csnn2)C(C(=O)NC2CCCCC2)c2ccccn2)c1 (centres unmarked),11.5
13,Cc1ccc(S(=O)(=O)NCCOCCNS(=O)(=O)c2ccc(C)cc2)cc1,-2.18
14,COc1ccc(C(=O)N2CCN(c3ccc(F)cc3)CC2)cc1S(=O)(=O)NC1CC1,-17.3
15,O=c1ccc(-c2nc3ccccc3n2Cc2ccc(Cl)cc2)c[nH]1,-50.5
16,COc1ccc(-c2c[n+](CC(=O)c3ccccc3)c3n2CCCCC3)cc1.[Br-],13.7
17,O=C(c1cc(F)ccc1F)C1CCCN(C(=O)CSc2ccccn2)C1 (centres unmarked),-3.1
18,CCN(CC)S(=O)(=O)c1cc(C)ccc1NC(=S)Nc1cccnc1,3.41
19,O=C(c1ccc(Cl)cc1)N1CCN(CCOc2ccccc2)CC1,-12.4
20,O=C(OCc1ccc2c(c1)OCO2)c1ccc(S(=O)(=O)N2CCCC2)cc1,3.44
